The values below come from PubChem BioAssay (NCATS).

Test [1] has as its system Zika virus NS2B-NS3 protease (unlinked complex). Kind of test: Primary screen GU Rhodamine qHTS for Zika virus inhibitors: Unlinked NS2B-NS3 protease assay (AID 1347159). Note: nearly all actives have a fitted effect of over 60% in size. The method in brief:
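Compounds, tested up to 114 microM, were incubated for 15 minutes with 25 nM unlinked NS2B-NS3 protease at pH 8.0. Cleavage of 1.5 microM Rhodamine110 substrate was then followed by fluorescence for 15 minutes.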

In test [2] the test system is Zika virus NS2B-NS3 protease (linked construct). Kind of test: Primary screen NINDS Rhodamine qHTS for Zika virus inhibitors (AID 1347160). Note: nearly all actives have a fitted effect of over 55% in size. The method, boiled down:
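Percent inhibition, normalized to uninhibited and enzyme-free controls, is fitted to a 4-parameter Hill equation. Fluorescence change comes from a 15-min cleavage of 1.5 microM bis-peptide Rhodamine110 substrate by 25 nM linked NS2B-NS3 at room temperature.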
Background: Quantitative high-throughput screening tests each substance at several concentrations.

Results filed as inconclusive are left out. Entries that show only a call come without a potency. Calls of active or inactive are those of the source. Calls come from the whole dose curve; as a rule, active = well fitted inhibition curve with a large enough effect; inconclusive = small, poorly fitted or top-dose-only effect; inactive = no such curve, though single readings can be large or run the other way.

On to `C=CC1C(O[C@@H]2O[C@H](CO)[C@@H](O)[C@H](O)[C@H]2O)OC=C(C(=O)OC)C1CC(=O)O` (some centres not stated), for which the Potency result in test [1] and in test [2] was “inactive” in each case.
As for `C[C@@]12C[C@]3(O)O[C@H](O1)[C@]1(COC(=O)c4ccccc4)[C@H]3C[C@@]12O[C@@H]1O[C@H](COC(=O)c2ccccc2)[C@@H](O)[C@H](O)[C@H]1O`, the Potency entry in test [1] and in test [2] was “inactive” each time.
On to `CCc1nc(C(N)=O)c(Nc2ccc(N3CCC(N4CCN(C)CC4)CC3)c(OC)c2)nc1NC1CCOCC1`, for which the Potency result in test [1] and in test [2] was “inactive” throughout.
Regarding `COc1c(OC2OC(CO)C(O)C(O)C2O)ccc(O)c1C(=O)OCc1ccccc1O[C@@H]1O[C@H](CO)[C@@H](O)[C@H](O)[C@H]1O` (some centres not stated), the Potency result in test [1] and in test [2] was “inactive” in each case.
Consider `COC(=O)C1=CO[C@@H](O[C@@H]2O[C@H](CO)[C@@H](O)[C@H](O)[C@H]2O)[C@@H]2[C@@H](C)[C@@H](O)C[C@H]12`, for which the Potency result in test [1] and in test [2] was “inactive” each time.
For the compound `C[C@@H]1C(=O)O[C@H]2CC34[C@H]5C[C@@H](C(C)(C)C)C36[C@@H](OC(=O)[C@@H]6O)OC4(C(=O)O5)[C@]21O` (some centres not stated), the Potency result in test [1] and in test [2] was “inactive” throughout.
Consider `CC1NC(=O)C(Cc2c[nH]c3ccccc23)NC1=O` (configuration not stated), for which the Potency result in test [1] and in test [2] was “inactive” in each case.
With `COc1cc(/C=C/CO)ccc1O[C@@H]1O[C@H](CO)[C@@H](O)[C@H](O)[C@H]1O`, the Potency result in test [1] and in test [2] was “inactive” each time.
For `CC1(C)O[C@]23C[C@H]1C[C@H](OC(=O)c1ccoc1)[C@]2(C)[C@@H](OC(=O)c1ccoc1)CCC3(C)O` (some centres not stated), the Potency entry in test [1] and in test [2] was “inactive” each time.
Regarding `O=C(O[C@H]1[C@@H]2C=CO[C@@H](O[C@@H]3O[C@H](CO)[C@@H](O)[C@H](O)[C@H]3O)[C@@H]2[C@@]2(CO)O[C@@H]12)c1ccc(O)cc1`, the Potency result in test [1] and in test [2] was “inactive” each time.
As for `C=C(C)C(=O)O[C@H]1C[C@@](C)(OC(C)=O)[C@@]2(O)CC[C@@](C)(O)[C@H](OC(C)=O)[C@@]23OC(=O)C(COC)=C13`, the Potency result in test [1] and in test [2] was “inactive” each time.
